Source: the supplement of paper PMC4466236
The full ranking holds about 33,000 sequences; the median of “E-score (dimensionless, -0.5 to 0.5)” is about -0.058, and the highest 2% start at about 0.35. Many of the other results were omitted from the sample, so the highest values are more common in it than they were.

test system: MvaT; assay: PBM 8-mer E-score (mean of HK and ME arrays) (E-score (dimensionless, -0.5 to 0.5)); higher = stronger relative binding preference
Procedure: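 Protein binding microarray: GST-tagged full-length MvaT (P. aeruginosa PAO1) bound to two universal double-stranded 60-mer arrays (ME and HK), each with a constant 25-mer primer and a variable 35-mer region covering all 8-mers. The 8-mer E-score (rank-based, range -0.5 to 0.5, >0.45 = specific binding) is the mean of the two arrays.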

| Sequence | PBM 8-mer E-score |
| --- | --- |
| GCGTCGCC | -0.203 |
| ATAAACAT | 0.342 |
| CGGAGTTC | -0.106 |
| ACAGGGCT | -0.196 |
| ACTACGAG | 0.0492 |
| CTGTAATA | 0.36 |
| AAAAAAAA | 0.271 |
| AATCTGCT | -0.0198 |
| ACTGCGAG | -0.0652 |
| ACCTACGA | -0.0935 |
| GCGGAGGA | -0.291 |
| AGCCCTAT | -0.14 |
| AATATAGC | 0.343 |
| ACGCAGTG | -0.257 |
| ACTTCTCC | 0.2 |
| AATACACG | 0.159 |
| AACAATTA | 0.391 |
| GTTAATAA | 0.377 |
| CATAATTA | 0.421 |
| AGGCCTAT | -0.235 |
| GTAATGAA | 0.00633 |
| CCATAATA | 0.287 |
| AGATATCA | 0.194 |
| CTGATTAA | 0.278 |
| AATAAGTC | 0.298 |
| TCAGCCCA | -0.133 |
| AGTATACC | 0.234 |

| Sequence | PBM 8-mer E-score |
| --- | --- |
| CTAGTTTA | 0.306 |
| AATTTAAT | 0.431 |
| CATTAAAG | 0.272 |
| AACTTCAA | 0.345 |
| TCATCGAA | -0.15 |
| ATTAATAC | 0.41 |
| ATCATATG | 0.241 |
| AATACTAC | 0.271 |
| GCAACGCA | -0.168 |
| TAGTAAAA | 0.315 |
| TAATTATA | 0.462 |
| AACAATAC | 0.254 |
| ATCAATTA | 0.319 |
| AATTACAG | 0.268 |
| TCCCGGAA | -0.126 |
| AACTTAAA | 0.352 |
| AATATTTA | 0.45 |
| CATAATGC | 0.111 |
| AATTTATG | 0.273 |
| ACTTTTAA | 0.383 |
| AATAAGAG | 0.222 |
| ATTATATG | 0.416 |
| AGTAAATA | 0.361 |
| ATAATTAG | 0.429 |
| AGGGATGC | -0.182 |
| ACTTTATA | 0.39 |
| AACTATTC | 0.255 |

| Sequence | PBM 8-mer E-score |
| --- | --- |
| GAATATTC | 0.349 |
| GGAATTAA | 0.347 |
| TAAGGGCA | 0.0358 |
| ACATAACT | 0.268 |
| CAGTATAG | 0.0504 |
| GGTCGAAC | -0.0987 |
| TCCATCAA | -0.032 |
| AGAAAGGC | -0.118 |
| TACCATAA | 0.271 |
| AATTAAAC | 0.382 |
| ATAATAGG | 0.291 |
| ATGTAGTC | 0.1 |
| TAGTCGGA | -0.0242 |
| ATTAAACG | 0.284 |
| CGATATTA | 0.331 |
| AGAGAAAT | 0.134 |
| CAGTTATA | 0.36 |
| GACGCAGC | -0.356 |
| ACTTTATC | 0.105 |
| CGTTAGCA | -0.0988 |
| GATTAAAC | 0.191 |
| CCCTTCAG | -0.27 |
| CTTTATTC | 0.209 |
| AATTAACG | 0.28 |
| ACCTGTCG | -0.277 |
| AGTTTATC | 0.144 |
| ATCTAGCA | 0.152 |

| Sequence | PBM 8-mer E-score |
| --- | --- |
| AGATCTCC | -0.204 |
| TTAAGTAA | 0.328 |
| CAATAATC | 0.19 |
| ATTTAACG | 0.255 |
| AGTTTTAC | 0.221 |
| AACTTAGT | 0.289 |
| CTATATGA | 0.124 |
| CCACCTCG | -0.129 |
| ACAATAAA | 0.356 |
| GAAGTATA | 0.263 |
| CAATTATC | 0.264 |
| AAGCATAG | -0.033 |
| CATATGTA | 0.252 |
| ACTGTGAC | 0.0208 |
| CACTTTAA | 0.274 |
| GGAATTAC | 0.149 |
| CCACGACA | 0.011 |
| AGTATTAA | 0.328 |
| CTAATCAA | 0.102 |
| CAATTACA | 0.288 |
| ACAAATAG | 0.268 |
| AGTATTTA | 0.33 |
| ACTAATTG | 0.308 |
| AATATCTG | 0.207 |
